Sfp PPTase inh: qHTS Assay for Inhibitors of Bacillus subtilis Sfp phosphopantetheinyl transferase (PPTase); 4'-phosphopantetheinyl transferase ffp (Bacillus subtilis), Q9F4F7; Biochemical Sfp PPTase activity, qHTS; Potency, µM, for inactives: largest response in the series, negative = inhibition, usual class: inhibitors; 310,000 tested, 3.5% active; AID 1490, 2009;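 note: the enzyme is Sfp with the accession as filed and its product quenches rhodamine fluorescence; 0% = enzyme reaction without inhibitor and -100% = no enzyme wells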
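Fluorescence-quenching assay with 15 nM Sfp, 5 uM rhodamine-CoA and 12.5 uM BHQ-2-labelled ybbR peptide in pH 7.6 Hepes/MgCl2 buffer. Enzyme was pre-incubated with compound for 15 min at room temperature. Rate was taken from the 30-min fluorescence change (525/598 nm).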
Epigenetic reg: Quantitative High-Throughput Screen for Regulators of Epigenetic Control; Potency, µM (series often up to 53.9 µM), inactives show at the top dose GFP activation, usual class: activators; murine LDR cells, GFP reporter derepression, 30 h; 280,000 tested, 0.2% active; AID 1865, 2009; note: % of control where 0% means no effect; nearly all actives have a fitted effect of over 60% in size
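In this reporter-derepression format, murine cells bearing a silenced integrated CMV-GFP locus incubate with test compound (30 h, 37 C), then are washed and imaged; fluorescent objects of 20–120 um count as induced cells.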
PINK1 modulator: A Quantitative High throughput Screen to Identify Chemical Modulators of PINK1 Expression. PINK1 immunofluorescence, high-content cytometry, 24 h. 410,000 tested, 0.2% active. Potency, µM (series often up to 76.6 µM), without a hit: top-dose activation (PINK1 increase), actives largely listed as activators. AID 624263, 2012; active = well fitted activation curve with a large enough effect; inconclusive = small, poorly fitted or top-dose-only effect; cell line not stated here; note: % of control where 0% means no effect; nearly all actives have a fitted effect of over 65% in size
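Compound titrations (5 concentrations, 24 h) on a stable cell line; DMSO and CCCP controls. Endpoint: fixed-cell PINK1 immunofluorescence with mitochondrial, cell and nuclear markers, scanned by microplate cytometer.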
Gal4-VP16 FLuc: VP16 counterscreen qHTS for inhibitors of ROR gamma transcriptional activity; Drosophila S2 Gal4-VP16 UAS-luciferase, luminescence, 20 h; Potency, µM (titrated, usually from 53.6 µM), for the others: at the top dose activity, negative = inhibition, most hits filed as inhibitors; 310,000 tested, 3.5% active; AID 2546, 2010;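 note: Gal4-VP16 expression switched on by copper sulfate through the metallothionein promoter; % is set by controls: 0 for no effect and ±100 for the full control effect; nearly all actives have a fitted effect of over 50% in size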
ClpP mod: qHTS Assay for Activators of ClpP. ATP-dependent Clp protease proteolytic subunit (Bacillus subtilis (strain 168)), P80244. purified B. subtilis ClpP, FRET peptide cleavage, 20 min. 340,000 tested, 1.9% active. Potency, µM (top dose mostly 57.5 µM), without a hit: at the highest dose activity change, negative = active. AID 651965, 2013; active = well fitted falling curve with a large enough effect; inconclusive = small, poorly fitted or top-dose-only effect; inactive = no such curve, though single readings can be large or run the other way; note: the source files actives as falling curves though it sought activators and does not explain the sign; nearly all actives have a fitted effect of over 65% in size
Target sequence (P80244 whole entry, looked up): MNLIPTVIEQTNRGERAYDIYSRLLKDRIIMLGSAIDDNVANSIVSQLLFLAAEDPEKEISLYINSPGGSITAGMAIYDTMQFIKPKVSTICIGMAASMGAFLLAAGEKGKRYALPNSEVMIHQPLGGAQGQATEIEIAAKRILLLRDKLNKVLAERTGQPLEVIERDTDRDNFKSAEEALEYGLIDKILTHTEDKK
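ClpP 10 microg/mL final, pH 8 Tris/KCl buffer with BSA, glycerol, Tween-20; compound pinned in; FRET-FV substrate; RT 20 min; Ex320/Em430; ΔFRET vs ADEP 5.8 microM, DMSO, no enzyme.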
RORg inh: qHTS for inhibitors of ROR gamma transcriptional activity; Nuclear receptor ROR-gamma (Mus musculus), P51450; Drosophila S2 Gal4-RORgamma UAS-luciferase reporter, 20 h; Potency, µM (top dose mostly 53.6 µM), without a hit: at the top dose activity change, negative = inhibition, hits mostly inhibitors; 310,000 tested, 5.4% active; AID 2551, 2010; note: % is set by controls: 0 for no effect and ±100 for the full control effect; nearly all actives have a fitted effect of over 60% in size
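Drosophila Schneider cells stably carrying a metallothionein-driven Gal4 DBD–ROR gamma fusion and a UAS-Photinus luciferase reporter were exposed to compound for 1 hr, then induced with copper sulfate (700 uM final) for 20 hr at ambient temperature before luminescence reading.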
Numbers without * were called inactive; u = inconclusive; x = not tested or not shown; [ ] = another dose, or the depositor's remark. Sampled rows, rich in hits. Any-hit rate of the full collection: about 8.1%. Unless noted, calls come from the whole dose curve; as a rule, active = well fitted curve in the direction sought with a large enough effect; inconclusive = small, poorly fitted or top-dose-only effect, or another doubt; inactive = no such curve, though single readings can be large; an effect the other way counts as inactive or inconclusive. Potency is the fitted concentration of half-maximal effect.

SMILES | Sfp PPTase inh | Epigenetic reg | PINK1 modulator | Gal4-VP16 FLuc | ClpP mod | RORg inh
CCC(Cc1ccccc1)n1c(=S)[nH]c2ccccc2c1=O (stereo not drawn) | 22.0% | 0.8% | u | u | x | 3.55µM*
COc1ccc(-c2cn3nc(N4CCCC(C(=O)Nc5ccc(C)c(C)c5)C4)sc3n2)cc1 (stereo not drawn) | x | 0.0% | -1.5% | x | -2.1% | x
Cc1ccc2nc(Cl)c3cc(C(=O)N4CCCC(C)C4)sc3c2c1 (stereo not drawn) | x | -1.8% | 3.4% | x | -1.6% | x
COc1cc(C)ccc1OCCOCCOc1cccc2ccc(C)nc12 | 50.1µM* | 3.6% | -0.5% | -8.3%[10 µM] | x | -24.6%
CC(C)C/C=C1\CCc2c([nH]c3ccccc23)C1=O | -0.9% | -2.6% | 1.8% | u | x | 8.5%
CCOc1ccc(C(=O)Nc2cccc(C(=O)O)c2)cc1Cl | 8.1% | -0.2% | -1.1% | u | x | 6.31µM*
CCOC(=O)c1c(NC(=S)Nc2ccc(OCC)cc2)sc2c1CCN(C)C2 | 15.8µM* | 4.0% | 0.7% | 15.6% | 0.4% | -29.7%
Cc1ccc(NC(=S)NC(=O)C2CC2)cc1Cl | 8.1% | x | 2.3% | 5.01µM* | 1.4% | 3.16µM*
CCn1c(CNC(=O)C23CC4CC(CC(C4)C2)C3)nnc1SCC(=O)Nc1ccc(C)cc1 | x | -1.1% | 0.0% | x | 1.8% | x
COc1ccc(-c2nn(-c3ccccc3)cc2/C=C/C(=O)OCC(=O)Nc2ccc(C#N)cc2)cc1 | 26.8% | 2.0% | 7.8% | -14.7% | 28.2µM* | u
O=C1N=C(N2CCOCC2)S/C1=C1\C(=O)N(Cc2ccccc2)c2ccccc21 | -7.8% | 0.2% | 6.7% | 19.1% | -4.5% | u
Cc1ccc(-n2nc3c(N4CCC(C(=O)N(C)Cc5ccccc5)CC4)nnc(C)c3c2C)cc1 | x | 0.4% | 0.0% | x | -1.7% | x
Cc1ccc(NC(=O)CSc2nc3ccccc3n2CC(=O)N(C)C2CCCCC2)cc1C | x | 11.0% | 4.4% | x | 3.9% | x
O=C(CSc1ccc(-c2ccco2)nn1)NCCc1ccccc1 | 31.6µM* | -1.2% | -0.1% | 3.5% | x | 30.0%
CCOC(=O)c1c(C)[nH]c(C)c1S(=O)(=O)N1CCC(C(=O)Nc2ccc(OCC)cc2)CC1 | x | 7.1% | -0.5% | x | 0.9% | x
Cc1ccc(CC(=O)N2CCN(c3ccccc3F)CC2)cc1 | -22.0% | 5.1% | 0.7% | u | 2.4% | 23.9%
Nc1ccc(C(=O)Nc2cccc3ncccc23)cc1 | 9.4% | x | 0.5% | x | -4.1% | x
CCn1c(CNc2nc(-c3ccccc3)cs2)nnc1SCC(=O)NCc1ccco1 | 56.2µM* | -1.0% | -0.9% | -13.9% | 0.6% | -2.8%
Cc1ccc(OCCOCCNC(C)C)c(Br)c1 | -22.1% | -1.2% | 0.1% | -17.0% | -0.5% | -34.3%
CC1CCN(S(=O)(=O)c2ccc3c(c2)N(CC(=O)NCc2ccccc2)C(=O)CO3)CC1 | x | 3.6% | 1.6% | x | -1.5% | x
Cc1ccc(-n2cccc2C(=S)N=P(N(C)C)(N(C)C)N(C)C)cc1 | u | 0.4% | u | 6.31µM* | -1.9% | 2.24µM*
O=c1cc(-c2c(F)c(F)c(F)c(F)c2F)oc2c(F)c(F)c(F)c(F)c12 | 6.2% | u | x | 3.16µM* | x | 2.51µM*
CCc1c(C)sc(NC(=O)C2CCCO2)c1C#N (stereo not drawn) | 22.4µM* | -1.0% | 1.7% | 15.7% | -12.0% | u
Cc1nc2cc(NC(=O)Nc3ccccc3Cl)ccc2n1C | -0.9% | -1.4% | -0.2% | 11.2µM* | x | 5.01µM*
Clc1ccccc1OCCn1cnc2ccccc21 | 1.1% | 2.9% | -2.6%[38.3 µM] | 6.1% | -1.8% | 8.2%
COCCCN1CCc2[nH]c(=S)[nH]c(=O)c2C1 | 50.1µM* | 1.1% | 2.7% | -5.1% | u | -11.1%
CC(=O)c1ccc(C(=O)N2CCc3c(cnc(C)c3CNC(=O)c3ccc4c(c3)OCO4)C2)s1 | x | x | -0.7% | x | x | x

Compound activity from PubChem BioAssay.
